Source: the supplement of paper PMC8728848
The full list was thinned out, with the strongest signals kept by preference.

Tests used:
Experiment in all cases: glycan array binding signal (z-score within array); higher = stronger binding
Details in all cases: glycan notation: IUPAC condensed, linker removed
Gal6P(b1-4)GlcNAc = target: Gal6P(b1-4)GlcNAc
Summary of the method: (§1)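 From the Consortium for Functional Glycomics database, 3228 arrays were curated, keeping only those whose protein sequence was available. Binding is given as a within-array Z-score averaged across arrays sharing a protein sequence and across linkers. Negative Z-scores can be read as non-binding.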

GalNAc(a1-3)Gal = target: GalNAc(a1-3)Gal
Summary of the method: as §1

GalNAc(b1-3)Gal = target: GalNAc(b1-3)Gal
Summary of the method: as §1

[1] = target: GalNAc(b1-3)Gal(a1-4)Gal(b1-4)GlcNAc(b1-3)Gal(b1-4)Glc
Summary of the method: as §1

[2] = target: GalNAc(b1-4)GlcNAc(b1-2)Man
Summary of the method: as §1

Glc(b1-4)Glc = target: Glc(b1-4)Glc
Summary of the method: as §1

[3] = target: GlcNAc(b1-2)Gal(b1-3)GalNAc
Summary of the method: as §1

[4] = target: GlcNAc(b1-2)[GlcNAc(b1-4)]Man(a1-3)[GlcNAc(b1-4)][GlcNAc(b1-2)[GlcNAc(b1-6)]Man(a1-6)]Man(b1-4)GlcNAc(b1-4)GlcNAc
Summary of the method: as §1

GlcNAc(b1-3)Gal(b1-4)Glc = target: GlcNAc(b1-3)Gal(b1-4)Glc
Summary of the method: as §1

[5] = target: GlcNAc(b1-3)Gal(b1-4)GlcNAc(b1-2)Man(a1-3)[GlcNAc(b1-3)Gal(b1-4)GlcNAc(b1-2)Man(a1-6)]Man(b1-4)GlcNAc(b1-4)GlcNAc
Summary of the method: as §1

[6] = target: GlcNAc(b1-3)Gal(b1-4)GlcNAc(b1-3)Gal(b1-4)GlcNAc(b1-2)[GlcNAc(b1-3)Gal(b1-4)GlcNAc(b1-3)Gal(b1-4)GlcNAc(b1-6)]Man(a1-6)[GlcNAc(b1-3)Gal(b1-4)GlcNAc(b1-3)Gal(b1-4)GlcNAc(b1-2)Man(a1-3)]Man(b1-4)GlcNAc(b1-4)[Fuc(a1-6)]GlcNAc
Summary of the method: as §1

[7] = target: GlcNAc(b1-3)Gal(b1-4)GlcNAc(b1-3)Gal(b1-4)GlcNAc(b1-3)Gal(b1-4)GlcNAc(b1-3)Gal(b1-4)GlcNAc(b1-2)Man(a1-3)[GlcNAc(b1-3)Gal(b1-4)GlcNAc(b1-3)Gal(b1-4)GlcNAc(b1-3)Gal(b1-4)GlcNAc(b1-3)Gal(b1-4)GlcNAc(b1-2)Man(a1-6)]Man(b1-4)GlcNAc(b1-4)GlcNAc
Summary of the method: as §1

[8] = target: GlcNAc(b1-3)Gal(b1-4)GlcNAc(b1-3)Gal(b1-4)GlcNAc(b1-3)GalNAc
Summary of the method: as §1

[9] = target: Neu5Ac(a2-3)Gal(b1-3)GalNAc(b1-3)Gal(a1-4)Gal(b1-4)Glc
Summary of the method: as §1

[10] = target: Neu5Ac(a2-3)Gal(b1-3)GlcNAc(b1-2)[Neu5Ac(a2-3)Gal(b1-3)GlcNAc(b1-4)]Man(a1-6)[Neu5Ac(a2-3)Gal(b1-3)GlcNAc(b1-2)Man(a1-3)]Man(b1-4)GlcNAc(b1-4)GlcNAc
Summary of the method: as §1

[11] = target: Neu5Ac(a2-3)Gal(b1-4)GlcNAc(b1-2)Man(a1-3)[Neu5Ac(a2-3)Gal(b1-4)GlcNAc(b1-2)Man(a1-6)]Man(b1-4)GlcNAc(b1-4)[Fuc(a1-6)]GlcNAc
Summary of the method: as §1

[12] = target: Neu5Ac(a2-3)Gal(b1-4)[Fuc(a1-3)]GlcNAc(b1-2)Man
Summary of the method: as §1

[13] = target: Neu5Ac(a2-3)Gal(b1-4)[Fuc(a1-3)]GlcNAc(b1-6)[Neu5Ac(a2-3)Gal(b1-3)]GalNAc
Summary of the method: as §1

[14] = target: Neu5Ac(a2-3)Gal(b1-4)[Fuc(a1-3)]GlcNAc6S
Summary of the method: as §1

[15] = target: Neu5Ac(a2-6)Gal(b1-4)GlcNAc
Summary of the method: as §1

[16] = target: Neu5Ac(a2-6)Gal(b1-4)GlcNAc(b1-2)Man(a1-3)[Gal(b1-4)GlcNAc(b1-2)Man(a1-6)]Man(b1-4)GlcNAc(b1-4)GlcNAc
Summary of the method: as §1

[17] = target: Neu5Ac(a2-6)Gal(b1-4)GlcNAc(b1-2)Man(a1-3)[Neu5Ac(a2-6)Gal(b1-4)GlcNAc(b1-2)Man(a1-6)]Man(b1-4)GlcNAc(b1-4)[Fuc(a1-6)]GlcNAc
Summary of the method: as §1

[18] = target: Neu5Ac(a2-6)Gal(b1-4)GlcNAc(b1-3)Gal(b1-4)GlcNAc(b1-3)Gal(b1-4)GlcNAc(b1-2)Man(a1-3)[Neu5Ac(a2-6)Gal(b1-4)GlcNAc(b1-3)Gal(b1-4)GlcNAc(b1-3)Gal(b1-4)GlcNAc(b1-2)Man(a1-6)]GalNAc
Summary of the method: as §1

[19] = target: Neu5Ac(a2-6)Gal(b1-4)GlcNAc(b1-3)[Neu5Ac(a2-6)Gal(b1-4)GlcNAc(b1-6)]GalNAc
Summary of the method: as §1

[20] = target: Neu5Ac(a2-8)Neu5Ac(a2-3)Gal(b1-3)GalNAc(b1-4)[Neu5Ac(a2-8)Neu5Ac(a2-3)]Gal(b1-4)Glc
Summary of the method: as §1

[21] = target: Neu5Ac(a2-8)Neu5Ac(a2-3)[Gal(b1-3)GalNAc(b1-4)]Gal(b1-4)Glc
Summary of the method: as §1

[22] = target: Neu5Ac(b2-6)Gal(b1-4)GlcNAc
Summary of the method: as §1

[23] = target: Neu5Gc(a2-8)Neu5Gc(a2-3)Gal(b1-4)GlcNAc(b1-3)Gal(b1-4)GlcNAc
Summary of the method: as §1

B1: Agalectin (Anopheles gambiae) (protein)
chain: MSNRPFTAKFPRYPENGDEVFIRGKLKDDAKSFSVNFCLPRPAQVAEHQTPPYIALHFKTIYDERDDTSRVVLNWKNLQWQQEEVLDNYWHVDRSQTFRVVFRLHEDCIKVFVNSVDHPPDYQFPVQLPLDQIESIELWDDVEHVEEISFRYDNGNSY
Gal6P(b1-4)GlcNAc
  glycan array binding signal (z-score): -0.335
GalNAc(a1-3)Gal
  glycan array binding signal (z-score): -0.221
GalNAc(b1-3)Gal
  glycan array binding signal (z-score): -0.678
[1]
  glycan array binding signal (z-score): 0.038
[2]
  glycan array binding signal (z-score): 0.499
Glc(b1-4)Glc
  glycan array binding signal (z-score): -0.613
[3]
  glycan array binding signal (z-score): -1.34
[4]
  glycan array binding signal (z-score): -0.389
GlcNAc(b1-3)Gal(b1-4)Glc
  glycan array binding signal (z-score): -0.291
[5]
  glycan array binding signal (z-score): -0.912
[6]
  glycan array binding signal (z-score): 3.5
[7]
  glycan array binding signal (z-score): 3.07
[8]
  glycan array binding signal (z-score): -0.362
[9]
  glycan array binding signal (z-score): 0.518
[10]
  glycan array binding signal (z-score): 0.945
[11]
  glycan array binding signal (z-score): -0.933
[12]
  glycan array binding signal (z-score): 0.193
[13]
  glycan array binding signal (z-score): 3.95
[14]
  glycan array binding signal (z-score): 3.86
[15]
  glycan array binding signal (z-score): 0.241
[16]
  glycan array binding signal (z-score): -0.321
[17]
  glycan array binding signal (z-score): 5.84
[18]
  glycan array binding signal (z-score): 2.96
[19]
  glycan array binding signal (z-score): -0.501
[20]
  glycan array binding signal (z-score): 0.647
[21]
  glycan array binding signal (z-score): -0.464
[22]
  glycan array binding signal (z-score): -0.879
[23]
  glycan array binding signal (z-score): 0.981
